Compounds with a hit are over-represented: about 2.4% of the library has one in this group of screens.
D2 antag = antagonists of human D2 dopamine receptor. 340,000 tested, 2% active. inhibition, % at 10 µM. P14416. HEK293 TREx D2 cells, calcium flux, dopamine EC80; in the data active = inhibition above about 30%; inactive = below that, where a call was filed
Target sequence (P14416 whole entry, looked up): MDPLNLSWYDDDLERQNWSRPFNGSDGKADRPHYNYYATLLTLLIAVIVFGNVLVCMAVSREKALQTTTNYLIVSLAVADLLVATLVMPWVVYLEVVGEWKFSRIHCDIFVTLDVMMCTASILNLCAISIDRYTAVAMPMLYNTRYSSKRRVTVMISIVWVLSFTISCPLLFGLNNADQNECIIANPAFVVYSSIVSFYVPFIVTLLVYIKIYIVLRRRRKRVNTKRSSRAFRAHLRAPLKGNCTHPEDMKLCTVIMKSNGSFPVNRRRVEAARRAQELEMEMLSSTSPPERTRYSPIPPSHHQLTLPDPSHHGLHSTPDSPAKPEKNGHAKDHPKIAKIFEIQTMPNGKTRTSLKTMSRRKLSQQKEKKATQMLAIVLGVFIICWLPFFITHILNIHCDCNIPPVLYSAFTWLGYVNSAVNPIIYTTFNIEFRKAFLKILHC
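Dopamine at EC80 is the agonist stimulus; test compounds precede it by 180 s. Calcium flux read kinetically in a force-coupled, inducible HEK293 T-REx D2 cell line.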
D2 PAM-1 = D2 dopamine receptor (human) potentiation. P14416. HEK293 T-REx D2, calcium flux, EC20 dopamine potentiation. potentiation, % at 10 µM. 340,000 tested, 0.34% active;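 active = potentiation over 3 SD above the plate norm, cut at about 30% in these data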
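Tetracycline-induced HEK293 T-REx cells force-coupled to calcium signalling expressed D2; compounds were pin-added after a 10 s baseline, read kinetically 180 s, then an EC20 dopamine challenge followed with a further 180 s calcium read.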
D2 ag-1 = agonists of human D2 dopamine receptor (beta-arrestin) | DiscoveRx PathHunter D2 beta-arrestin, luminescence, 90 min; 100% = 57 uM dopamine signal | activation, % (no concentration beside the values) | 360,000 tested, 0.084% active | AID 624465; in the data active = activation above about 40%; inconclusive = between about 15% and that limit
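DiscoveRx PathHunter D2 beta-arrestin cells (2,100/well) attached overnight, then compound-stimulated 90 min at 37 C in HBSS/10 mM HEPES/0.1% Tween-20 buffer; beta-galactosidase complementation read by luminescence after 1 h at ambient temperature. Dopamine 57 uM final (EC100) as control.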
D2 ag-2 = agonists of human D2 dopamine receptor | 340,000 tested, 0.53% active | P14416 | HEK293 T-REx D2 cells, calcium flux agonist mode | activation, % at 2 µM;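 active = activation over 3 SD above normal in the single-dose calcium agonist read, cut at about 30% in these data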
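Agonism is scored from calcium flux in a force-coupled, inducible HEK293 cell line expressing D2, read kinetically for 180 s after compound addition against dopamine controls.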
D2 PAM-2 = positive allosteric modulators of human D2 dopamine receptor | 360,000 tested, 0.23% active | AID 624464 | P14416 | potentiation, % (concentration not given with the values) | DiscoveRx D2 beta-arrestin cells, luminescence, 90 min; 100% = 57 uM dopamine signal; in the data active = potentiation above about 50%; inconclusive = mostly about 30% to 49%
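PathHunter beta-arrestin assay in DiscoveRx D2 cells. Compounds were added with an EC20 of dopamine (50 nM final) for 90 min at 37 deg C. Luminescence was read 1 h after detection reagent, with 57 uM dopamine as the EC100 control.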
Large screens that a line does not name were inactive; ! = a repeat was not active.

CCN1CCN(P2(=O)C=C(c3ccccc3)OC(c3ccccc3)=C2)CC1	D2 antag 84
CCc1ccc(CNC(=O)C2Cc3cc(S(=O)(=O)N4CCCCCC4)ccc3N2C(C)=O)cc1 (stereo not given)	none (no result: D2 antag, D2 ag-1, D2 PAM-2)
O=C(NCC(c1ccco1)N1CCN(c2ccccc2F)CC1)c1cccs1 (stereo not given)	D2 ag-1 inconclusive
CCNc1ccc(Br)cc(C(=O)/C=C/c2c(Cl)cccc2Cl)c1=O	D2 PAM-1 48
O=C(CCCCl)N1CCc2[nH]c3ccccc3c2C1	D2 antag 31.8
CCOc1ccc(CCNC(=O)Cn2nc(-c3ccc(C)cc3)ccc2=O)cc1OCC	none (no result: D2 antag, D2 PAM-1, D2 ag-1, D2 PAM-2)
CCOc1ccccc1NC(=O)Cn1c(=O)n(Cc2ccco2)c(=O)c2ccc(C(=O)NC3CCCC3)cc21	none (no result: D2 antag, D2 ag-1, D2 PAM-2)
CCCCNC(=O)C1=CC(c2ccc3c(c2)OCO3)=NS(=O)(=O)N1C	none (no result: D2 antag, D2 ag-1, D2 ag-2, D2 PAM-2)
O=C(NC1CCN(Cc2ccc(Cl)c(Cl)c2)CC1)c1ccccc1	D2 antag 81
Cc1ccc(N2CCN(CC(O)COC3CCCCC3)CC2)cc1 (stereo not given)	D2 antag 63
COc1ccc(NC(=O)c2ccc(-c3ccccc3C(F)(F)F)o2)cc1	D2 antag 49
Cc1ccc(S(=O)(=O)N(C)c2ccc(C(=O)Nc3cccnc3)cc2)cc1	D2 antag 35
O=C1c2ccccc2C(Nc2ccc(S(=O)(=O)N3CCCCCC3)cc2)N1c1ccccn1 (stereo not given)	none
Cc1ccc(CCNS(=O)(=O)c2ccc3c(c2)C(C(C)C)C(=O)N3)cc1 (stereo not given)	none (no result: D2 antag, D2 ag-1, D2 ag-2, D2 PAM-2)
Cc1ccc(S(=O)(=O)Nc2nc3c(s2)C(=O)CC(C)(C)C3)cc1	none
Cc1c(NS(=O)(=O)c2ccc(NCCN3CCOCC3)c([N+](=O)[O-])c2)c(=O)n(-c2ccccc2)n1C	D2 PAM-1 31
C=CC(C)(C)c1[nH]cnc1/C=C1\NC(=O)C(C(C)C)NC1=O (stereo not given)	D2 antag 76
O=C(NCc1ccncc1)c1cn(-c2ccccc2)nc1-c1cccnc1	none
CCOC(=O)c1c(NC(=O)c2noc3c2CC(C(C)(C)C)CC3)sc2c1CCCC2 (stereo not given)	none (no result: D2 antag, D2 ag-1, D2 PAM-2)
COc1ccc(OC)c(NC(=O)CN2C(=O)COc3ccc(S(=O)(=O)NC4CCCC4)cc32)c1	none (no result: D2 antag, D2 PAM-1, D2 ag-1, D2 PAM-2)
COc1ccccc1Cc1nc2ccccc2nc1SCC(=O)N(C)c1ccc(F)cc1	none (no result: D2 antag, D2 ag-1, D2 PAM-2)
CCc1cccc(NC(=O)Cn2c(=O)c(C(F)(F)F)nc3ccccc32)c1	none (no result: D2 antag, D2 ag-1, D2 PAM-2)
Cc1cc(C)c(NC(=O)CCCn2c(=O)oc3ccccc32)c(C)c1	D2 antag 33
CC(C)c1ccc(NC(=O)CN2C(=O)CSc3ccc(S(=O)(=O)N4CCCC4)cc32)cc1	none (no result: D2 antag, D2 ag-1, D2 PAM-2)
Cc1ccc(CNC(=O)CCCn2c(=O)c3ccccc3n(Cc3ccc(Cl)cc3)c2=O)cc1	none (no result: D2 antag, D2 ag-1, D2 ag-2, D2 PAM-2)
CCN(CC)CCNC(=O)c1ccc(NC(=O)c2c(C)nn(-c3ccc(F)cc3)c2Cl)cc1	D2 antag 41
COc1ccc(C(=O)[C@H]2[C@H]3C(=O)N(c4ccccc4)C(=O)[C@H]3C3C=CC=NN32)cc1 (stereo not given in full)	D2 antag 43
CCOC(=O)c1c(NC(C)=O)c2c3c(sc2n1Cc1cc(C)ccc1C)CCCC3	none (no result: D2 antag, D2 ag-1, D2 ag-2, D2 PAM-2)
O=C(O)C1C2CCC(C2)C1C(=O)NCCc1ccccc1 (stereo not given)	D2 ag-2 36
Cc1ccc(C)c(CNC(=O)CN2C(=O)CSc3ccc(S(=O)(=O)N(C)C)cc32)c1	none (no result: D2 antag, D2 ag-1, D2 PAM-2)
CC1=C(C(=O)OCC2CCCO2)C(c2coc3ccc(C)cc3c2=O)C2=C(CCCC2=O)N1 (stereo not given)	D2 PAM-1 31
C=CC[C@@H]1C=C[C@H](O/N=C/[C@@H](NS(=O)(=O)c2ccc(C)cc2)[C@H](C)/C=C/CC(=O)OC)[C@@H](CO)O1	D2 antag 31.0 (no result: D2 ag-1, D2 PAM-2)
Cc1ccc(S(=O)(=O)Nc2ccc3c(c2)nc(CN2CCCC2)n3C)cc1	D2 antag 71.6
CC(=O)c1cccc(NS(=O)(=O)c2ccc(N/C=C\C(=O)c3ccc(C)cc3)cc2)c1	D2 PAM-2 64
Nc1nonc1/C(=N/O)N1CCN(CCO)CC1	D2 antag 51
CC1CN(c2c3c(nc4ncnn24)CCCC3)CC(C)O1 (stereo not given)	D2 PAM-1 32
O=C1N/C(=N/Nc2ccccc2)S/C1=C\c1ccccc1	D2 PAM-2 55
CCCCCn1c(=N)n(CC(O)COc2ccccc2OC)c2ccccc21 (stereo not given)	D2 antag 32!
O=C(CCn1c(=O)oc2ccccc21)Nc1cccc(Cl)c1	none
NC(=S)NNC(=O)C12CC3CC(CC(C3)C1)C2	D2 antag 44, D2 ag-2 62
O=C1Nc2ccccc2/C1=C/c1ccccc1Cl	none
COc1cccc(CN2CCN(Cc3ccc(O)c(OC)c3)CC2CCO)c1 (stereo not given)	D2 antag 36
CCOC(=O)c1nc2nc(-c3cccs3)cc(C(F)(F)F)n2n1	none
CCCN(CC(=O)Nc1ccccc1C)C(=O)c1ccc(C(=O)c2ccccc2)cc1	D2 antag 43
O=C1Cc2ccccc2C(c2ccc(Cl)cc2)N1 (stereo not given)	none
CCOc1ccc(NC(=O)c2ccc3c(c2)OCCO3)cc1S(=O)(=O)N(CC)CC	D2 antag 32
CCCc1nnc2n1N=C(c1ccc(OC)c(OC)c1)CS2	D2 PAM-1 89
CCn1c(SCC(=O)Nc2c(C)cccc2C)nnc1-c1nonc1NC(C)=O	none (no result: D2 antag, D2 ag-1, D2 PAM-2)
Fc1ccc(C2Nc3cccc4cccc(c34)N2)cc1	none
Cc1cc(=O)[nH]c(NN=C2CCC(C(C)(C)C)CC2)n1 (stereo not given)	D2 PAM-1 32.3
COc1ccccc1NC(=O)N1CCN(c2nnc(C)c3c(C)n(-c4ccccc4)nc23)CC1	none (no result: D2 antag, D2 ag-1, D2 PAM-2)
COc1ccccc1NC(=O)c1nnn(CC(=O)Nc2ccccc2)c1N	none
CCS(=O)(=O)N1CC(=O)N(c2cccc(Cl)c2)C(C)(C(=O)NC2CCCCCC2)C1 (stereo not given)	none (no result: D2 antag, D2 ag-1, D2 PAM-2)
COc1ccc(C(=O)NCCC2=CCCCC2)cc1OC	D2 antag 35
COC(=O)c1sc(S(=O)(=O)Nc2ccc(C)cc2)c(C(=O)OC)c1C	D2 PAM-1 32
CC(=O)N1CCc2cc(Br)cc(S(=O)(=O)NCCc3cccc(C)c3)c21	none (no result: D2 antag, D2 ag-1, D2 PAM-2)
CCCCn1c(=O)c2c(nc3n2CCCN3Cc2ccccc2)n(C)c1=O	D2 antag 34.2
CCC(=O)c1ccccc1OCCCN1CCC(Cc2ccccc2)CC1	D2 antag 97
CCc1c(C)sc(NC(=S)N2CC(C)OC(C)C2)c1C(=O)OC (stereo not given)	D2 PAM-2 68
